# PubChem BioAssay (Tox21)
# Inconclusive results are not listed. Entries that show only a call come without a potency. Values without a mark were called inactive. The source made the active and inactive calls. Unless noted, calls come from the whole dose curve; as a rule, active = well fitted curve in the direction sought with a large enough effect in the repeat runs; inconclusive = weak or mixed curves; inactive = no such curve, though single readings can be large; an effect the other way counts as inactive or inconclusive.
# How the values were obtained:
# [1] = qHTS assay to identify small molecule agonists of the peroxisome proliferator-activated receptor delta (PPARd) signaling pathway - cell viability counter screen (AID 743211); note: nearly all actives have a fitted effect of over 55% in size
# Procedure, shortened: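 PPARd-bla HEK293H cells (3000/well) were pre-incubated 5 h at 37 C, then exposed to compound for 17 h at 37 C. After 2 h with LiveBLAzer substrate, CellTiter-Glo was added to the same wells; luminescence read after 30 min at room temperature.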
# [2] = qHTS assay to identify small molecule antagonists of the peroxisome proliferator-activated receptor delta (PPARd) signaling pathway - cell viability counter screen (AID 743213); note: nearly all actives have a fitted effect of over 50% in size
# Procedure, shortened: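 Agonist-stimulated (L165041, 300 nM final) HEK293H PPARd UAS-bla cells are exposed to compounds for 17 h at 37 C, and ATP-based luminescence (CellTiter-Glo) from the same wells reports cytotoxicity.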
# [3] = biological target: Peroxisome proliferator-activated receptor delta (Homo sapiens) (UniProt Q03181); assay: qHTS assay to identify small molecule antagonists of the peroxisome proliferator-activated receptor delta (PPARd) signaling pathway (AID 743215; active = well fitted inhibition curve with a large enough effect in the signal ratio in the repeat runs, not every such curve was filed as active; the % refers to the signal ratio; note: series mostly up to about 62 µM)
# Sequence of Peroxisome proliferator-activated receptor delta (Homo sapiens) (Q03181 whole entry, looked up): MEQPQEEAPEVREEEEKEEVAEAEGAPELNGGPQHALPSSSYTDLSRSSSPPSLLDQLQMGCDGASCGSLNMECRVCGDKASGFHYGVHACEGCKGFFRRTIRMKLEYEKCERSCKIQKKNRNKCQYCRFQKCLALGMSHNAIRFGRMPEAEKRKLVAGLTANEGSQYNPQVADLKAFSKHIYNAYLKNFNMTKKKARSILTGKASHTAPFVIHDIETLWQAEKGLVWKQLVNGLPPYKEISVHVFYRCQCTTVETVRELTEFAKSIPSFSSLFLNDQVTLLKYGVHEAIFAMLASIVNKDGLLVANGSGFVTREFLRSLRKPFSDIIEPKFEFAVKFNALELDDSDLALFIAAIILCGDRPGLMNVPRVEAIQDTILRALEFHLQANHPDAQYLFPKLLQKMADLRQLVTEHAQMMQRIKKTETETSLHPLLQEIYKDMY
# Procedure, shortened: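 PPARd-bla HEK293H cells (UAS-bla reporter) preincubated 5 h, then given compound plus 300 nM final L165041 agonist for 17 h at 37 C. Beta-lactamase activity read by LiveBLAzer B/G FRET substrate fluorescence after 2 h at room temperature.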
# [4] = biological target: Bile acid receptor (Homo sapiens) (UniProt Q96RI1); assay: qHTS assay to identify small molecule antagonists of the farnesoid-X-receptor (FXR) signaling pathway (AID 743217; active = well fitted inhibition curve with a large enough effect in the signal ratio in the repeat runs, not every such curve was filed as active; the % refers to the signal ratio)
# Sequence of Bile acid receptor (Homo sapiens) (Q96RI1 whole entry, looked up): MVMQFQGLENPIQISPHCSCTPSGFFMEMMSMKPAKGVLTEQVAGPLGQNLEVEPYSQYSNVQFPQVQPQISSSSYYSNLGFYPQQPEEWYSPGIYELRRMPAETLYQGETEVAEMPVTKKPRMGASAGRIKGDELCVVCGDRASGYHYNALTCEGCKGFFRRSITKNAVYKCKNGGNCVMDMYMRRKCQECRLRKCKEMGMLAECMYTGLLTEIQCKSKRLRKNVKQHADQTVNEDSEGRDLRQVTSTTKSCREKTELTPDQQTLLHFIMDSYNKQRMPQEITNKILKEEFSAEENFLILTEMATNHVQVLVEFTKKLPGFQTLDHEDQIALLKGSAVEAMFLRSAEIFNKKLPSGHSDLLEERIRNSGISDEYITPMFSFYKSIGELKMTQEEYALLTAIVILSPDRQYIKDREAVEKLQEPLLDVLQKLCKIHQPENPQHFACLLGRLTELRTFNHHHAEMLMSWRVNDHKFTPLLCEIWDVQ
# Procedure, shortened: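 FXR-UAS-bla HEK 293T cells (beta-lactamase reporter) given compound plus chenodeoxycholic acid (50 uM final), 16 h at 37C. LiveBLAzer B/G FRET substrate added for 2 h at room temperature; fluorescence read.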
# [5] = qHTS assay to identify small molecule agonists of the farnesoid-X-receptor (FXR) signaling pathway - cell viability counter screen (AID 743218); note: nearly all actives have a fitted effect of over 45% in size; note: potency is the fitted concentration of half-maximal effect
# Procedure, shortened: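 FXR-UAS-bla HEK 293T cells exposed to compounds for 16 h at 37C. Cytotoxicity read in the same wells by CellTiter-Glo luminescence after 30 min at room temperature, following the beta-lactamase FRET read.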
# [6] = biological target: Bile acid receptor (Homo sapiens) (UniProt Q96RI1); assay: qHTS assay to identify small molecule agonists of the farnesoid-X-receptor (FXR) signaling pathway (AID 743220; active = well fitted activation curve with a large enough effect in the signal ratio in the repeat runs, not every such curve was filed as active; the % refers to the signal ratio)
# Procedure, shortened: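 Beta-lactamase reporter under UAS control in GeneBLAzer FXR HEK 293T cells (5000/well) measured with LiveBLAzer FRET substrate after 2 h at room temperature. Compound exposure lasted 16 h at 37C.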
# [7] = biological target: Vitamin D3 receptor (Homo sapiens) (UniProt P11473); assay: qHTS assay to identify small molecule agonists of the vitamin D receptor (VDR) signaling pathway (AID 743222; calls by dose curve)
# Sequence of Vitamin D3 receptor (Homo sapiens) (P11473 whole entry, looked up): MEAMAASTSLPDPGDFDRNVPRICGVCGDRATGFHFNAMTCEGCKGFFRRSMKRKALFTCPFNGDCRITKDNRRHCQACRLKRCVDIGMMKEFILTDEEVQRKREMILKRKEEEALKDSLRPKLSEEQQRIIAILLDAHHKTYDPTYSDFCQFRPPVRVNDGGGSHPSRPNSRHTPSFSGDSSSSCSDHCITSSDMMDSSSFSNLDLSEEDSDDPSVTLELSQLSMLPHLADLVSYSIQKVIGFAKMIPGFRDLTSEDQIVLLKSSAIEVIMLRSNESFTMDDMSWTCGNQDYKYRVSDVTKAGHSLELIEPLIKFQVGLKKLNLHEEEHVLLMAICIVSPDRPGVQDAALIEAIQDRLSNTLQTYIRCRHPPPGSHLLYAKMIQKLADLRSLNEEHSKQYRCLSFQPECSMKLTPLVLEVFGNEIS
# Procedure, shortened: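 VDR-bla cells plated 4 h at 37 C, then exposed to compounds for 16 h at 37 C. Beta-lactamase reporter activity measured by fluorescence after 2 h room-temperature loading with LiveBLAzer B/G FRET substrate.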
# [8] = biological target: Peroxisome proliferator-activated receptor delta (Homo sapiens) (UniProt Q03181); assay: qHTS assay to identify small molecule agonists of the peroxisome proliferator-activated receptor delta (PPARd) signaling pathway (AID 743212; calls by dose curve)
# Procedure, shortened: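 GeneBLAzer PPARd UAS-bla HEK293H cells (beta-lactamase reporter under UAS control), plated and rested 5 h at 37 C, then exposed to compounds in DMSO at 37 C; LiveBLAzer B/G FRET substrate added, 2 h room temperature, fluorescence read.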
# [9] = qHTS assay to identify small molecule antagonists of the farnesoid-X-receptor (FXR) signaling pathway - cell viability counter screen (AID 743221; active = well fitted cell-killing curve with a large enough effect in the repeat runs, not every such curve was filed as active; note: nearly all actives have a fitted effect of over 50% in size)
# Procedure, shortened: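 GeneBLAzer FXR-UAS-bla HEK 293T cells, compound plus chenodeoxycholic acid (50 uM final), 16 h at 37 C. CellTiter-Glo added to the same wells after the beta-lactamase read; luminescence read after 30 min at room temperature as viability.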
# [10] = biological target: Vitamin D3 receptor (Homo sapiens) (UniProt P11473); assay: qHTS assay to identify small molecule antagonists of the vitamin D receptor (VDR) signaling pathway (AID 743223; active = well fitted inhibition curve with a large enough effect in the signal ratio in the repeat runs, not every such curve was filed as active; the % refers to the signal ratio)
# Procedure, shortened: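 VDR-bla cells were treated with compound plus 3 nM final 1alpha,25-dihydroxyvitamin D3 for 16 h at 37C. Beta-lactamase reporter read by B/G FRET substrate fluorescence after 2 h at room temperature. qHTS format.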
smiles,measurement,setting,value
CC(=O)CC/C=C(\C)CC/C=C(\C)CC/C=C(\C)CCC=C(C)C,Potency,[1],inactive
same,Potency,[2],inactive
same,outcome,[3],inactive
same,outcome,[4],inactive
same,Potency,[5],inactive
same,outcome,[6],inactive
same,outcome,[7],inactive
CCC(=O)O[C@@H]1C[C@H]2CC[C@]1(C)C2(C)C,Potency,[1],inactive
same,Potency,[8],inactive
same,Potency,[2],inactive
same,Potency,[9],inactive
same,outcome,[7],inactive
CC1(C)CC(O)CC(C)(C)N1[O],Potency,[1],inactive
same,Potency,[2],inactive
same,outcome,[3],inactive
same,outcome,[4],inactive
same,Potency,[5],inactive
same,outcome,[6],inactive
same,Potency,[9],inactive
same,outcome,[7],inactive
same,outcome,[10],inactive
Nc1nc(Cl)nc2c1ncn2[C@H]1C[C@H](O)[C@@H](CO)O1,Potency,[1],inactive
same,Potency,[2],inactive
same,outcome,[3],inactive
same,Potency,[5],inactive
same,outcome,[6],inactive
same,Potency,[9],inactive
same,outcome,[7],inactive
same,outcome,[10],inactive
CCCCCCCCCCCCCCCCCCCl,"activity change, negative = cytotoxicity",[1],0.407% [at 5.95 µM]
same,"viability change, negative = cytotoxic",[2],-29.3% [at 6.26 µM]
same,"ratio activity, negative = inhibition",[3],-12.3% [at 6.26 µM]
same,"activity change, negative = inhibition",[4],-9.56% [at 5.95 µM]
same,activation,[6],0.479% [at 5.95 µM]
same,"activity change, negative = cytotoxicity",[9],0.201% [at 5.95 µM]
same,activation,[7],1.2% [at 6.01 µM]
same,"activity change, negative = inhibition",[10],1.88% [at 6.95 µM]
Cc1ccc2c(Cl)cc(Cl)c(O)c2n1,Potency,[1],inactive
same,Potency,[8],inactive
same,Potency,[2],inactive
same,Potency,[9],inactive
same,outcome,[7],inactive
same,outcome,[10],inactive
CC1(C)[C@@H]2CC[C@]3(C2)[C@@H]1C(=O)CCC3(C)C,Potency,[1],inactive
same,Potency,[2],inactive
same,outcome,[3],inactive
same,outcome,[4],inactive
same,Potency,[5],inactive
same,outcome,[6],inactive
same,Potency,[9],inactive
same,outcome,[7],inactive
same,outcome,[10],inactive
COc1ccc(CN(CCN(C)C)c2ncccn2)cc1,Potency,[1],inactive
same,Potency,[2],inactive
same,outcome,[3],inactive
same,outcome,[4],inactive
same,Potency,[5],inactive
same,outcome,[6],inactive
same,Potency,[9],inactive
same,outcome,[7],inactive
C=Cc1ccc(C=C)cc1,Potency,[1],inactive
same,Potency,[2],inactive
same,outcome,[3],inactive
same,outcome,[4],inactive
same,outcome,[6],inactive
same,Potency,[9],inactive
same,outcome,[7],inactive
Clc1ccccc1-c1nc(-c2ccncc2)no1,Potency,[1],inactive
same,Potency,[2],inactive
same,outcome,[3],inactive
same,outcome,[4],inactive
same,Potency,[5],inactive
same,outcome,[6],inactive
same,Potency,[9],inactive
Cc1c(Cl)cccc1[N+](=O)[O-],Potency,[1],inactive
same,Potency,[8],inactive
same,outcome,[3],inactive
same,outcome,[4],inactive
same,Potency,[5],inactive
same,outcome,[6],inactive
same,Potency,[9],inactive
same,outcome,[7],inactive
Cc1ccc(NC=O)c(C)c1,Potency,[1],inactive
same,Potency,[2],inactive
same,outcome,[3],inactive
same,outcome,[4],inactive
same,Potency,[5],inactive
same,outcome,[6],inactive
same,Potency,[9],inactive
same,outcome,[7],inactive
same,outcome,[10],inactive
CCCc1ccc(OC)cc1,Potency,[1],inactive
same,Potency,[8],inactive
same,Potency,[5],inactive
same,Potency,[9],inactive
same,outcome,[7],inactive
CC(C)CCCCCCCOC(=O)c1ccc(C(=O)OCCCCCCCC(C)C)c(C(=O)OCCCCCCCC(C)C)c1,Potency,[1],inactive
same,Potency,[2],inactive
same,outcome,[3],inactive
same,Potency,[5],inactive
same,Potency,[9],inactive
same,outcome,[7],inactive
O=Cc1ccc([N+](=O)[O-])cc1,Potency,[1],inactive
same,Potency,[8],inactive
same,Potency,[2],inactive
same,Potency,[5],inactive
same,outcome,[7],inactive
same,outcome,[10],inactive
CCCC(=O)OCCC(C)C,Potency,[1],inactive
same,Potency,[8],inactive
same,outcome,[3],inactive
same,outcome,[4],inactive
same,Potency,[5],inactive
same,outcome,[6],inactive
same,Potency,[9],inactive
same,outcome,[7],inactive
CC1(C)CC(=O)CC(C)(C)N1,Potency,[1],inactive
same,Potency,[8],inactive
same,Potency,[5],inactive
same,Potency,[9],inactive
same,outcome,[7],inactive
CC(Cc1ccccc1)(NC(=O)CN)c1ccccc1 (stereo not given),Potency,[1],inactive
same,Potency,[8],inactive
same,Potency,[5],inactive
same,outcome,[6],inactive
same,Potency,[9],inactive
same,outcome,[7],inactive
same,outcome,[10],inactive
O=C(O)c1c2ccccc2cc2ccccc12,Potency,[1],inactive
same,Potency,[2],inactive
same,outcome,[3],inactive
same,outcome,[4],inactive
same,Potency,[5],inactive
same,outcome,[6],inactive
same,Potency,[9],inactive
same,outcome,[7],inactive
same,outcome,[10],inactive
C/C(=C\C(C)CC(C)CC(C)C)C1CC(=O)OC1=O (stereo not given),Potency,[1],inactive
same,Potency,[2],inactive
same,outcome,[3],inactive
same,Potency,[5],inactive
same,Potency,[9],inactive
same,outcome,[7],inactive
CCCC(=O)OCc1ccccc1,Potency,[1],inactive
same,Potency,[2],inactive
same,outcome,[3],inactive
same,outcome,[4],inactive
same,Potency,[5],inactive
same,outcome,[6],inactive
same,Potency,[9],inactive
same,outcome,[7],inactive
CC1(C)C(=O)NC(=O)N1CO,Potency,[1],inactive
same,Potency,[8],inactive
same,Potency,[2],inactive
same,Potency,[9],inactive
same,outcome,[7],inactive
same,outcome,[10],inactive
O=C(O)c1ccc(O)c(O)c1,Potency,[1],inactive
same,Potency,[8],inactive
same,outcome,[3],inactive
same,Potency,[5],inactive
same,Potency,[9],inactive
COc1ccc(/C=C/c2cc(OC)cc(=O)o2)cc1,Potency,[1],inactive
same,Potency,[8],inactive
same,outcome,[3],inactive
same,outcome,[4],inactive
same,outcome,[6],inactive
same,Potency,[9],inactive
same,outcome,[7],inactive
C1=COCCC1,Potency,[1],inactive
same,Potency,[2],inactive
same,outcome,[3],inactive
same,outcome,[4],inactive
same,Potency,[5],inactive
same,outcome,[6],inactive
same,Potency,[9],inactive
same,outcome,[7],inactive
same,outcome,[10],inactive
CCCc1nc(C)c2c(=O)[nH]c(-c3cc(S(=O)(=O)N4CCN(CC)CC4)ccc3OCC)nn12,Potency,[1],inactive
same,Potency,[8],inactive
same,Potency,[2],inactive
same,Potency,[5],inactive
same,Potency,[9],inactive
same,outcome,[7],inactive
same,outcome,[10],inactive
CC(COc1ccccc1)NC(C)C(O)c1ccc(O)cc1 (stereo not given),Potency,[1],inactive
same,Potency,[8],inactive
same,outcome,[3],inactive
same,Potency,[5],inactive
same,outcome,[6],inactive
same,outcome,[7],inactive
O=C1c2ccccc2C(=O)C1c1ccc2cc(S(=O)(=O)O)cc(S(=O)(=O)O)c2n1,Potency,[1],inactive
same,Potency,[2],inactive
COC=O,"activity change, negative = cytotoxicity",[1],-28.1% [at 5.95 µM]
same,activation,[8],-8.76% [at 5.95 µM]
same,"viability change, negative = cytotoxic",[5],22% [at 5.95 µM]
same,"activity change, negative = cytotoxicity",[9],10.8% [at 5.95 µM]
Cc1nc2sccn2c(=O)c1CCN1CCC(=C(c2ccc(F)cc2)c2ccc(F)cc2)CC1,Potency,[1],inactive
same,Potency,[8],inactive
same,Potency,[5],26.6 µM (active)
same,Potency,[9],inactive
C=C[Si]1(C)O[Si](C)(C=C)O[Si](C)(C=C)O[Si](C)(C=C)O1 (stereo not given),Potency,[1],inactive
same,Potency,[5],inactive
same,Potency,[9],inactive
same,outcome,[7],inactive
same,outcome,[10],inactive
O=[N+]([O-])c1cccc(I)c1,Potency,[1],inactive
same,outcome,[3],inactive
same,Potency,[5],inactive
same,outcome,[7],inactive
CC1=CC(=C(c2ccc(N)cc2)c2ccc(N)cc2)C=CC1=N,activation,[8],-0.0637% [at 5.95 µM]
same,"viability change, negative = cytotoxic",[2],-32.9% [at 6.26 µM]
same,"ratio activity, negative = inhibition",[3],-10.9% [at 6.26 µM]
same,"viability change, negative = cytotoxic",[5],-22.2% [at 5.95 µM]
same,activation,[7],-2.54% [at 6.01 µM]
